# Test results: PMC7862700, “An all-to-all approach to the identification of sequence-specific readers for epigenetic DNA modifications on cytosine”
# Assays:
# Assay in all cases: DAPPL (digital affinity profiling via proximity ligation, sequencing); 10 mM Tris-HCl pH 7.5, 50 mM NaCl, 1 mM DTT, 4% glycerol, room temperature, 30 min; GST-TFs on glutathione beads, 16-mer random dsDNA library, 0.1% formaldehyde crosslink after washing; high values mean tight binding
# [1] = molecular target: T1, FLI1 (Homo sapiens, UniProt Q01543 1-452); conditions: protein: recombinant; tags: N-terminal GST; dsDNA, one strand shown
# T1 sequence: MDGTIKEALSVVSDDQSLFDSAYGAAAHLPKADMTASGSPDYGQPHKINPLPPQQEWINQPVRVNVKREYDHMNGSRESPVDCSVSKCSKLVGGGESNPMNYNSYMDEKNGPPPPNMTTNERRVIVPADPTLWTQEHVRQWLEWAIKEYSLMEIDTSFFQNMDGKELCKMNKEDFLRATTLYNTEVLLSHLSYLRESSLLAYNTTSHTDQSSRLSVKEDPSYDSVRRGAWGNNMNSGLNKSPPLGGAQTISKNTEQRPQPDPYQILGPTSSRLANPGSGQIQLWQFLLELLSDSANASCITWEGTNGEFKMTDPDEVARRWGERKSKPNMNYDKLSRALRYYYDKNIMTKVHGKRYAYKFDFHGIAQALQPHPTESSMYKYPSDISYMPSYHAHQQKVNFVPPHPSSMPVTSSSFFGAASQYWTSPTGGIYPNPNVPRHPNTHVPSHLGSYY
# Summary of the method: (§1)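 After expression in yeast as GST fusions, human transcription factors were bound to glutathione beads, DNA-barcoded and mixed with a tag-only sample. The pools were incubated with 200 nmole of a 16-mer random double-stranded DNA library in Tris/NaCl/DTT/glycerol buffer (30 min, room temperature), washed and crosslinked with 0.1% formaldehyde. Proximity ligation with BsaI/T4 ligase ran for 1 h at 37 °C, before PCR amplification and sequencing on an Illumina NextSeq500. Binding signal is a hexamer's read frequency for a factor divided by its frequency for the tag-only sample.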
# [2] = molecular target: T2, ELK1 (Homo sapiens, UniProt P19419 1-428); conditions: protein: recombinant; tags: N-terminal GST; dsDNA, one strand shown
# T2 sequence: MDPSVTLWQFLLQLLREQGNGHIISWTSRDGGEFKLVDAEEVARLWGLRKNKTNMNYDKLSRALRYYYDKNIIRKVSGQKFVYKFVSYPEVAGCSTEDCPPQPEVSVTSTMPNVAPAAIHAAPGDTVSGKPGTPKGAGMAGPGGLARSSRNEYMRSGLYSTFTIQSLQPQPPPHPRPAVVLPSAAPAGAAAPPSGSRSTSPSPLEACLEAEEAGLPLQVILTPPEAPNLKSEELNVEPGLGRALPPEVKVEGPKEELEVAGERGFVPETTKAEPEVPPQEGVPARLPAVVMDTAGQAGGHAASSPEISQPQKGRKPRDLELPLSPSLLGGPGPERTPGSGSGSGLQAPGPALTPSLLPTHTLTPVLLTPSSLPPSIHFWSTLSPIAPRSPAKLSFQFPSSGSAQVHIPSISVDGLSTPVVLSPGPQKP
# Summary of the method: as §1
# [3] = molecular target: T3, GABPA (Homo sapiens, UniProt Q06546 1-454); conditions: protein: recombinant; tags: N-terminal GST; dsDNA, one strand shown
# T3 sequence: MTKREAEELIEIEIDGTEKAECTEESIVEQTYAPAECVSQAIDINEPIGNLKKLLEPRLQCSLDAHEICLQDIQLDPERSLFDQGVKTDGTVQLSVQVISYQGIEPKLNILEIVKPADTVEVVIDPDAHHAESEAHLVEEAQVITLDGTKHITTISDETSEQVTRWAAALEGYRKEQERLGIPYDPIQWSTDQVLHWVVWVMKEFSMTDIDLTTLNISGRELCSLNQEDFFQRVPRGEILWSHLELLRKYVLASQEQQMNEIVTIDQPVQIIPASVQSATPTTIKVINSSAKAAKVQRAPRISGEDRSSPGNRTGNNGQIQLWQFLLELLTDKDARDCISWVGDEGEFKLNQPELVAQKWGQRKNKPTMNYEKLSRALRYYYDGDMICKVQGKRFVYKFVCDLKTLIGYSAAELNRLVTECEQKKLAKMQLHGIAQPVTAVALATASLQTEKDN
# Summary of the method: as §1
# [4] = molecular target: T4, ERG (Homo sapiens, UniProt P11308 1-479); conditions: protein: recombinant; tags: N-terminal GST; dsDNA, one strand shown
# T4 sequence: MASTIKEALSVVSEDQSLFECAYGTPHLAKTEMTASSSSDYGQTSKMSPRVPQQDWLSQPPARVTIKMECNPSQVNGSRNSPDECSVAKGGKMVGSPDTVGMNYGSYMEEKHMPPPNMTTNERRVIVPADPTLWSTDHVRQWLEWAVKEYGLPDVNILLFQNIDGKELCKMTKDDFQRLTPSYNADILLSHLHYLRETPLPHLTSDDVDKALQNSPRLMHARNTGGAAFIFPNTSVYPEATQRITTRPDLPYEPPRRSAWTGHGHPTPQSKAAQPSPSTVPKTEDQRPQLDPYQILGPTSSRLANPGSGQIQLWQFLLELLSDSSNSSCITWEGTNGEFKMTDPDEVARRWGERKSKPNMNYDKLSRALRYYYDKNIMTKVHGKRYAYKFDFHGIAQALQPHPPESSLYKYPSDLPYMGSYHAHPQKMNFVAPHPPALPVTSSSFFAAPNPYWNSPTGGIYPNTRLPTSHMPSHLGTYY
# Summary of the method: as §1
# [5] = molecular target: ELF1 (Homo sapiens, UniProt P32519 1-619); conditions: protein: recombinant; tags: N-terminal GST; dsDNA, one strand shown
# Sequence of ELF1 (P32519 whole entry): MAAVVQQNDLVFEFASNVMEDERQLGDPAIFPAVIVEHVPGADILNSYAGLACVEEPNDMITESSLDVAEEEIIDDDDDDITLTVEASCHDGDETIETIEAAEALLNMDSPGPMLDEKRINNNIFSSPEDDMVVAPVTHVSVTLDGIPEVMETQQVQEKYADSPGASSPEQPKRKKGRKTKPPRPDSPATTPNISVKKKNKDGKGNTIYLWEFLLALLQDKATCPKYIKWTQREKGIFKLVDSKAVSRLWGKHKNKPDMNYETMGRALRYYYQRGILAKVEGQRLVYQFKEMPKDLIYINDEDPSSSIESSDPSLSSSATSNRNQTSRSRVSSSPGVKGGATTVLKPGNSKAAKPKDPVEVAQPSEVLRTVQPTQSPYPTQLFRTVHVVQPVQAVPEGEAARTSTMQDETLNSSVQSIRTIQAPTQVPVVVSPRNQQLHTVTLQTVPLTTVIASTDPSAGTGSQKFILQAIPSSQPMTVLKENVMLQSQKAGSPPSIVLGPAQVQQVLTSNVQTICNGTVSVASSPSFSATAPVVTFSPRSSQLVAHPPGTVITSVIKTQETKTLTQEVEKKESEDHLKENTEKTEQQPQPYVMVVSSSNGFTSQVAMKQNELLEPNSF
# Summary of the method: as §1
# [6] = molecular target: T5, EHF (Homo sapiens, UniProt Q9NZC4 1-300); conditions: protein: recombinant; tags: N-terminal GST; dsDNA, one strand shown
# T5 sequence: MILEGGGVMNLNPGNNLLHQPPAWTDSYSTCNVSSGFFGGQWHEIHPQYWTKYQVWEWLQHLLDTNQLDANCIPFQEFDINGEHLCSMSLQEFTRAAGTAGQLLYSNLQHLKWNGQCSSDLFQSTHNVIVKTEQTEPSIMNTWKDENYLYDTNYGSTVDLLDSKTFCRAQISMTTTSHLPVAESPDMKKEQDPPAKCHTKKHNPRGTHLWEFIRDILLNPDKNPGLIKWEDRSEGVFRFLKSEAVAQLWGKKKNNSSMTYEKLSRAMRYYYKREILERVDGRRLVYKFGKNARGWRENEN
# Summary of the method: as §1
# [7] = molecular target: SPI1 (Homo sapiens, UniProt P17947 1-270); conditions: protein: recombinant; tags: N-terminal GST; dsDNA, one strand shown
# Summary of the method: as §1
# [8] = molecular target: SPIB (Homo sapiens, UniProt Q01892 1-262); conditions: protein: recombinant; tags: N-terminal GST; dsDNA, one strand shown
# Sequence of SPIB (Q01892 whole entry): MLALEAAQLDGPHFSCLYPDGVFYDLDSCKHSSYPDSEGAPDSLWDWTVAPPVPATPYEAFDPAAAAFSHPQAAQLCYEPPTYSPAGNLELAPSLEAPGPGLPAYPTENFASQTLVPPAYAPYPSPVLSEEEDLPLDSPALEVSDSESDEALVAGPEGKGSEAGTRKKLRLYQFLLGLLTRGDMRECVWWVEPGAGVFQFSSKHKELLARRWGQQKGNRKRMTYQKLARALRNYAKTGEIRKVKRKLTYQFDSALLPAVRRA
# Summary of the method: as §1
# [9] = molecular target: T6, ELK3 (Homo sapiens, UniProt P41970 1-407); conditions: protein: recombinant; tags: N-terminal GST; dsDNA, one strand shown
# T6 sequence: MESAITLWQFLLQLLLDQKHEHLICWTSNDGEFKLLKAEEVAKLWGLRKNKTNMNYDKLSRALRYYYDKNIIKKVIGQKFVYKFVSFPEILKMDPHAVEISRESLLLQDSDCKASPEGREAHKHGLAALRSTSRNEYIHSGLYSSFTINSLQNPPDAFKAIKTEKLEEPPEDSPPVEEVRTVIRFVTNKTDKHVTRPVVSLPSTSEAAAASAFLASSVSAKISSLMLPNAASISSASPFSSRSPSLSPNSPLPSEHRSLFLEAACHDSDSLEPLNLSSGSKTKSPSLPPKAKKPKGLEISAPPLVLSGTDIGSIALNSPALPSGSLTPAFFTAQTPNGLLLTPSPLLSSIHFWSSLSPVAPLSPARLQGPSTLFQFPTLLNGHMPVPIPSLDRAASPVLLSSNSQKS
# Summary of the method: as §1
# [10] = molecular target: T7, FEV (Homo sapiens, UniProt Q99581 1-238); conditions: protein: recombinant; tags: N-terminal GST; dsDNA, one strand shown
# T7 sequence: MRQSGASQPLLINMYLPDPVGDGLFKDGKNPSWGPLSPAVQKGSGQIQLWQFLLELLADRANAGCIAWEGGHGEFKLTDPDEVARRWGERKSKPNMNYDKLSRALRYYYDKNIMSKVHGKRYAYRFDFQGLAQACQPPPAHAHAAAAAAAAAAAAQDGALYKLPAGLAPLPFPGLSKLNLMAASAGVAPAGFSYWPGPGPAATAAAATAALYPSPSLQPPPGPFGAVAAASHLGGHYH
# Summary of the method: as §1
# [11] = molecular target: ETV5 (Homo sapiens, UniProt P41161 1-510); conditions: protein: recombinant; tags: N-terminal GST; dsDNA, one strand shown
# Sequence of ETV5 (P41161 whole entry): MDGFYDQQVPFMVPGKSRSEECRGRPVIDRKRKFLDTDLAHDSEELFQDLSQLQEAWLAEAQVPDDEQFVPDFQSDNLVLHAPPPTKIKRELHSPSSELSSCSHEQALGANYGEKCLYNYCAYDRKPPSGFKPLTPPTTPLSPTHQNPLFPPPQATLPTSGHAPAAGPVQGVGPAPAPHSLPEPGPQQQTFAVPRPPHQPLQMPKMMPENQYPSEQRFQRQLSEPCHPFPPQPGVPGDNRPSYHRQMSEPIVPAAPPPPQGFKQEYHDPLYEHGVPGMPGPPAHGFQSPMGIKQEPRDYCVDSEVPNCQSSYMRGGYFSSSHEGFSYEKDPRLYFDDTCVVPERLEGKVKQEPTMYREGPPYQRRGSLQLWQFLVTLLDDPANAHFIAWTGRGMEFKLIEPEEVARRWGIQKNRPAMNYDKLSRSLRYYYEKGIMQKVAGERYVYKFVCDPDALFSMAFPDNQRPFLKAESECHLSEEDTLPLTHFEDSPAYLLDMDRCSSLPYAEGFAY
# Summary of the method: as §1
# [12] = molecular target: HSF1 (Homo sapiens, UniProt Q00613 1-529); conditions: protein: recombinant; tags: N-terminal GST; chain copies: 3; dsDNA, one strand shown
# Sequence of HSF1 (Q00613 whole entry): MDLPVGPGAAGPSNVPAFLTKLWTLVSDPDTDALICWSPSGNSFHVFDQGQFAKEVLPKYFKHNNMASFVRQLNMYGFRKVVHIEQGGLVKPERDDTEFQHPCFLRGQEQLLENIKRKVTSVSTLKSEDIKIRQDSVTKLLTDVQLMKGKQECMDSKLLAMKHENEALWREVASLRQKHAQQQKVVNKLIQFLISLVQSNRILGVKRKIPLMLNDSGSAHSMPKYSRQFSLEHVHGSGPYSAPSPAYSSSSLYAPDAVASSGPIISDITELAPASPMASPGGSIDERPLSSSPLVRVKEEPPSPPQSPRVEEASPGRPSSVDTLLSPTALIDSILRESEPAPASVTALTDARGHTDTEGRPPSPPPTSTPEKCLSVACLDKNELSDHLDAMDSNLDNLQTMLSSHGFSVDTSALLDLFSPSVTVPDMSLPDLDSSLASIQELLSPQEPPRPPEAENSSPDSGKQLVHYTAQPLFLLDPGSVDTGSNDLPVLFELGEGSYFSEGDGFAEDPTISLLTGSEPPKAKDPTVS
# Summary of the method: as §1
# [13] = molecular target: T8, SPIC (Homo sapiens, UniProt Q8N5J4 1-248); conditions: protein: recombinant; tags: N-terminal GST; dsDNA, one strand shown
# T8 sequence: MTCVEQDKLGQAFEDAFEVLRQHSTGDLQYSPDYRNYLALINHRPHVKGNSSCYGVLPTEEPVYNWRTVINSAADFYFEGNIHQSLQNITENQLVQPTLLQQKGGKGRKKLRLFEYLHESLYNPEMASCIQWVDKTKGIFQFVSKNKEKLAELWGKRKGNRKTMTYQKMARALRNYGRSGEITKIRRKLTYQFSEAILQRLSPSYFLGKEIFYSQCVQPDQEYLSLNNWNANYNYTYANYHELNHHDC
# Summary of the method: as §1
# [14] = molecular target: ELF4 (Homo sapiens, UniProt Q99607 1-663); conditions: protein: recombinant; tags: N-terminal GST; dsDNA, one strand shown
# Sequence of ELF4 (Q99607 whole entry): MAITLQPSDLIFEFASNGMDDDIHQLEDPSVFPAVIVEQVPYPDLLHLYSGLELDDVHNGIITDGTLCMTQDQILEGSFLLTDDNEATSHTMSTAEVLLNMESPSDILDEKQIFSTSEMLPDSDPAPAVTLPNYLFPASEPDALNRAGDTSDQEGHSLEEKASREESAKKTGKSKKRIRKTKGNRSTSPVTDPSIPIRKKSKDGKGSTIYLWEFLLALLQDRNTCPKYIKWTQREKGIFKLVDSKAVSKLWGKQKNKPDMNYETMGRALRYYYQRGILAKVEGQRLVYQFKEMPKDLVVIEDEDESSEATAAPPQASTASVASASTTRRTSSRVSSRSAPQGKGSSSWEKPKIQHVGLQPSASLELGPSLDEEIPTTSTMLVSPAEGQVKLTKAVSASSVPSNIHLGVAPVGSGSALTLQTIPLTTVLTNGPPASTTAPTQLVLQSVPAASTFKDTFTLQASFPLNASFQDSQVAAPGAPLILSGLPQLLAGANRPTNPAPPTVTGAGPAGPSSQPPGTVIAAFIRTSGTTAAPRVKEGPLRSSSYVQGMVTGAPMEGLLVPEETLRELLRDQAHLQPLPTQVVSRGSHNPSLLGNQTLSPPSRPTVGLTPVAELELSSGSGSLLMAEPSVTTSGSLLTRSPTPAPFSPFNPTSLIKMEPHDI
# Summary of the method: as §1
# [15] = molecular target: T9, ELK4 (Homo sapiens, UniProt P28324-2 1-405); conditions: protein: recombinant; tags: N-terminal GST; dsDNA, one strand shown
# T9 sequence: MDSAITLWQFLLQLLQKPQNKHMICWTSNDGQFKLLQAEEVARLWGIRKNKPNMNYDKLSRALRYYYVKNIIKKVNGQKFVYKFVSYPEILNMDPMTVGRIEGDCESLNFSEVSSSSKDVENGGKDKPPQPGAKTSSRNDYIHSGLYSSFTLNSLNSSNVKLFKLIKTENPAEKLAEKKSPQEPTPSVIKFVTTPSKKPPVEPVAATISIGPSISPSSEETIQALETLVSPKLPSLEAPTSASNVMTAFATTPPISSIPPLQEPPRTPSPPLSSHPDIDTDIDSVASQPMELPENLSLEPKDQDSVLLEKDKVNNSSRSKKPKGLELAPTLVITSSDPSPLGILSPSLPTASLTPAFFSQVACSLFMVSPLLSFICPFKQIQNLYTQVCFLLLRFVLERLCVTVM
# Summary of the method: as §1
# [16] = molecular target: T10, ETV2 (Homo sapiens, UniProt O00321 1-342); conditions: protein: recombinant; tags: N-terminal GST; dsDNA, one strand shown
# T10 sequence: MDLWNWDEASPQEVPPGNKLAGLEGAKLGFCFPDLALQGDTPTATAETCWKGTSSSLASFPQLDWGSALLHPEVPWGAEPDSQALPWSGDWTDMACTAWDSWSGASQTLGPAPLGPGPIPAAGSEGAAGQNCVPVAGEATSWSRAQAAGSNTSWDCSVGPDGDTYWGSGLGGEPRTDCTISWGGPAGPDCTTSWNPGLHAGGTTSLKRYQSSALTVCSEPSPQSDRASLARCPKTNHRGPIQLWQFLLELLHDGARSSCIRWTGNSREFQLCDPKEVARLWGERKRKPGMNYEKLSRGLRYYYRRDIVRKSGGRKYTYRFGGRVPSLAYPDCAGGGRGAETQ
# Summary of the method: as §1
# [17] = molecular target: T11, ELF3 (Homo sapiens, UniProt P78545 1-371); conditions: protein: recombinant; tags: N-terminal GST; dsDNA, one strand shown
# T11 sequence: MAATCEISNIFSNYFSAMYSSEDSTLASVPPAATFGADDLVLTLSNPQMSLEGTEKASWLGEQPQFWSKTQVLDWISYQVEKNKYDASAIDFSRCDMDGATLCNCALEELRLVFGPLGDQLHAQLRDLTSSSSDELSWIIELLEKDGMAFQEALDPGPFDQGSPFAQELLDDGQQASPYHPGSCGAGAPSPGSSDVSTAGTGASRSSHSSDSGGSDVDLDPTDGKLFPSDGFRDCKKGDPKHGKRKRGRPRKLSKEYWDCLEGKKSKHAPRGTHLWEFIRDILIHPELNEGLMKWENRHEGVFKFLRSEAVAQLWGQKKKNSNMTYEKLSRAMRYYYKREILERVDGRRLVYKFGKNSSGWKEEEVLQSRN
# Summary of the method: as §1
# [18] = molecular target: CRX (Homo sapiens, UniProt O43186 1-299); conditions: protein: recombinant; tags: N-terminal GST; dsDNA, one strand shown
# Sequence of CRX (O43186 whole entry): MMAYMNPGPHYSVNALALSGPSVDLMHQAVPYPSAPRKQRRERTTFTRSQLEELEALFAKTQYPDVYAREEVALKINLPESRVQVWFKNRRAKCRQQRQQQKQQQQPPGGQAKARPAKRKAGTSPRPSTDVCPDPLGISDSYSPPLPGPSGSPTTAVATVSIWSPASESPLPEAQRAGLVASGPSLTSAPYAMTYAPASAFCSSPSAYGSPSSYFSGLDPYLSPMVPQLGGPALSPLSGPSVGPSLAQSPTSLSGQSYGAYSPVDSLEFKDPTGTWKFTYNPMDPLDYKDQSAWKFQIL
# Summary of the method: as §1
# [19] = molecular target: ETV1 (Homo sapiens, UniProt P50549 1-477); conditions: protein: recombinant; tags: N-terminal GST; dsDNA, one strand shown
# Sequence of ETV1 (P50549 whole entry): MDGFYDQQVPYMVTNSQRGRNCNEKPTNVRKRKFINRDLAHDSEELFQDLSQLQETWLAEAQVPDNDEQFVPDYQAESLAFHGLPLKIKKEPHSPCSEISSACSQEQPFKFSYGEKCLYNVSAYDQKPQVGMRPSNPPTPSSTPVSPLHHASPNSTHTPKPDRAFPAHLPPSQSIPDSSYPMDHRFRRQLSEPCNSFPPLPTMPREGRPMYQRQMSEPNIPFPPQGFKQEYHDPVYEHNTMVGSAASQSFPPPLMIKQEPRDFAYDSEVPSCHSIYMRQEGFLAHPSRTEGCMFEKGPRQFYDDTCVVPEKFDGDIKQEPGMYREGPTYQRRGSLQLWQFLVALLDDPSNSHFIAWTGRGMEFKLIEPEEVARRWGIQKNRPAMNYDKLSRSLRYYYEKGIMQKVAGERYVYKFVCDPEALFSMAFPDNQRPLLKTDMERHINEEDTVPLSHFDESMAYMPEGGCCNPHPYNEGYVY
# Summary of the method: as §1
sequence,measurement,setting,value
CTCTAG,binding signal,[1],"1.25 fold enrichment (6-mer frequency, TF over GST control)"
same,binding signal,[2],"1.26 fold enrichment (6-mer frequency, TF over GST control)"
same,binding signal,[3],"1.32 fold enrichment (6-mer frequency, TF over GST control)"
same,binding signal,[4],"1.25 fold enrichment (6-mer frequency, TF over GST control)"
same,binding signal,[5],"1.38 fold enrichment (6-mer frequency, TF over GST control)"
same,binding signal,[6],"1.36 fold enrichment (6-mer frequency, TF over GST control)"
same,binding signal,[7],"1.09 fold enrichment (6-mer frequency, TF over GST control)"
same,binding signal,[8],"1.22 fold enrichment (6-mer frequency, TF over GST control)"
same,binding signal,[9],"1.26 fold enrichment (6-mer frequency, TF over GST control)"
same,binding signal,[10],"1.25 fold enrichment (6-mer frequency, TF over GST control)"
same,binding signal,[11],"1.3 fold enrichment (6-mer frequency, TF over GST control)"
same,binding signal,[12],"2.39 fold enrichment (6-mer frequency, TF over GST control)"
same,binding signal,[13],"1.37 fold enrichment (6-mer frequency, TF over GST control)"
same,binding signal,[14],"1.32 fold enrichment (6-mer frequency, TF over GST control)"
same,binding signal,[15],"1.31 fold enrichment (6-mer frequency, TF over GST control)"
same,binding signal,[16],"1.12 fold enrichment (6-mer frequency, TF over GST control)"
same,binding signal,[17],"1.1 fold enrichment (6-mer frequency, TF over GST control)"
same,binding signal,[18],"1.46 fold enrichment (6-mer frequency, TF over GST control)"
same,binding signal,[19],"1.16 fold enrichment (6-mer frequency, TF over GST control)"
